Experimental data from PubChem BioAssay (NCI).
Compounds without any hit were thinned out: in the full panel of roughly 79,000, 15% have a hit. Calls of active or inactive are those of the source. Rule as the data show it: active = growth inhibition above about 70%; inactive = the rest.

assay: NCI Yeast Anticancer Drug Screen. Data for the mlh1 rad18 strain (AID 175); settings: S. cerevisiae mlh1 rad18 strain growth inhibition; at 50.0 µM; active compounds read high
Outline: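 Steps: expose repair-defective yeast to compound; measure growth; express inhibition against vehicle-treated controls.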

Row | Structure (SMILES) | growth inhibition
1 | CC(Oc1ccccc1)C(=O)NNC(=O)OC(C)(C)C (configuration not stated) | 3.9% (inactive)
2 | CC(C)=CCc1ccc2c(c1)CCCN2C | 1.15% (inactive)
3 | O=C(O)C(O)C(O)C(O)C(O)C(O)CO.[NH-]C1CCCCC1[NH-].[Pt+2] (configuration not stated) | -49.5% (inactive)
4 | COc1ccc(NC(=O)CC(=O)N/N=C(/C)c2cc3cc(N=Nc4ccccc4Cl)ccc3oc2=O)cc1 | -10.2% (inactive)
5 | Cc1cc(C[C@H]2O[C@@H]3OC(C)(C)O[C@@H]3[C@H]3OC(C)(C)O[C@H]32)c2ccccc2n1 | 17.6% (inactive)
6 | O=S1(=O)CC(N2CCCCC2)C=C(c2ccccc2)O1 (configuration not stated) | 34.2% (inactive)
7 | Cc1cc2sc(C)[n+](CCCOS(=O)(=O)[O-])c2cc1C | -35.9% (inactive)
8 | COc1ccc(N)c(C(=O)CCNC(C)=O)c1 | -25.4% (inactive)
9 | O=C(Nc1ccccc1Cl)c1ccccc1O | -16.4% (inactive)
10 | C=C(C)C#CC(O)(C(=O)OC1CCN(C)CC1)C(C)C (configuration not stated) | -22.1% (inactive)
11 | O=[N+]([O-])c1ccc(-c2nnn(Cc3ccco3)c2N2CCCCC2)cc1 | 81.3% (active)
12 | O=[N+]([O-])c1cc2no[n+]([O-])c2cc1N1CCOCC1 | 99.2% (active)
13 | c1ccc2cc(N=NNc3ccc4ccccc4c3)ccc2c1 | 74% (active)
14 | CCC(Nc1nncs1)Nc1nncs1 | -3% (inactive)
15 | CC(=O)NC(Cc1ccc(C)cc1)C(=O)O (configuration not stated) | 1.7% (inactive)
16 | CSCCC(Nc1ncnc2nc[nH]c12)C(=O)O (configuration not stated) | -9.5% (inactive)
17 | O=c1cc(CNC2CC3CCC2C3)[nH]c(=O)[nH]1 (configuration not stated) | -0.2% (inactive)
18 | CC1CN(C(=O)OCC23COC4(C)CCC(C)(OC2)N34)CC(C)O1 (configuration not stated) | 5.75% (inactive)
19 | CCOc1ccc(N=Cc2c3ccccc3nc3ccccc23)cc1 | -9% (inactive)

Row | Structure (SMILES) | growth inhibition
20 | CC1(c2ccc(Cl)s2)NC(=O)NC1=O (configuration not stated) | -13.5% (inactive)
21 | CCC(O)C(O)(c1ccccc1)c1ccccc1 (configuration not stated) | -6.7% (inactive)
22 | NC(Cc1c[nH]c2ccc([N+](=O)[O-])cc12)C(=O)O (configuration not stated) | -7.7% (inactive)
23 | COc1ccc2ncc(COC(=O)Nc3ccccc3)c(COC(=O)Nc3ccccc3)c2c1 | 6.1% (inactive)
24 | CCCCC(C=O)(CC)CCC#N (configuration not stated) | 42.2% (inactive)
25 | NC(=S)NNCC(=O)CC(O)(C(F)(F)F)C(F)(F)Cl (configuration not stated) | -0.65% (inactive)
26 | C=C1C(=O)OC2C1CCC1(C)CC(Br)C(=O)C(C)C21 (configuration not stated) | -4.65% (inactive)
27 | COc1ccccc1N1C(Cl)C(=O)C1c1c[nH]c2ccccc12 (configuration not stated) | -34.9% (inactive)
28 | O=C(O)c1cc(C(=O)O)cc(N(CCO)CCO)c1 | -14.2% (inactive)
29 | Cc1c(C=O)cc(-c2ccccc2)n1C | -1.6% (inactive)
30 | O=C(O)c1ccc(-c2ccc(O)cc2)cc1 | 9.4% (inactive)
31 | c1ccc(C2c3ccccc3-c3ncnc(N4CCCCC4)c32)cc1 (configuration not stated) | 14.7% (inactive)
32 | O=C1C=CC2(CC=CCC2)CC1 (configuration not stated) | 0.55% (inactive)
33 | COc1ccc(-c2nnc(-c3ccc(OC)cc3)nn2)cc1 | -3% (inactive)
34 | O=[N+]([O-])c1ccc(-c2ccc(-c3ccccc3)cc2)cc1 | -3.6% (inactive)
35 | O=C(O)c1ccc(C(=O)c2ccccc2)c(C(=O)O)c1 | -17.4% (inactive)
36 | O=C(c1ccc(Cl)c(Cl)c1)N1CCCCC1 | -6.25% (inactive)
37 | NC(CCC(=O)NC(CSSCCCCS(=O)O)C(=O)NCC(=O)O)C(=O)O (configuration not stated) | 1.4% (inactive)
